AmpC inh no detg: qHTS Inhibitors of AmpC Beta-Lactamase (assay without detergent) | Potency, µM (highest dose often 57.1 µM), inactives show at the highest dose activity change, negative = inhibition, usual class: inhibitors | AmpC nitrocefin hydrolysis, absorbance 480 nm, 0.0001% Triton | 0.52% of 330,000 active | P00811 | AID 485341, 2010;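 note: plate controls were no compound for no effect and no enzyme for full effect; nearly all actives have a fitted effect of over 20% in size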
Target sequence (P00811 whole entry, looked up): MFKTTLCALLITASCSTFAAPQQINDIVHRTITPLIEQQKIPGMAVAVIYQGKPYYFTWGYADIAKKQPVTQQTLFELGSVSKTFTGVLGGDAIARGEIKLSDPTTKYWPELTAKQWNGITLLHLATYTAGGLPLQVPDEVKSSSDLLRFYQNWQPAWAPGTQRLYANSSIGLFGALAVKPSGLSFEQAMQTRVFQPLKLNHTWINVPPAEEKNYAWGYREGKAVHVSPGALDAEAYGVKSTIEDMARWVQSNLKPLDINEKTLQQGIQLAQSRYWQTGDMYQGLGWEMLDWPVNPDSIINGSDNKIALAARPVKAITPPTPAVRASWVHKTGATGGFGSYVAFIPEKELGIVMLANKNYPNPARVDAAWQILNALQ
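20 mM phosphate pH 7.0 + 0.01% (detergent screen) or 0.0001% Triton X-100; 5.3 nM AmpC reagent; cpd preinc 15 min RT; nitrocefin (800 uM stock) to start; A480 q20 s × 4 min; Activity was normalised to no-enzyme and no-compound control wells.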
AmpC inh detg: qHTS Inhibitors of AmpC Beta-Lactamase (assay with detergent). P00811. AmpC hydrolysis of nitrocefin, absorbance 480 nm, 0.01% Triton. Potency, µM (top dose mostly 114 µM), inactives show at the highest dose activity change, negative = inhibition, usual class: inhibitors. 0.041% of 370,000 active. AID 485294, 2010;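 note: 0% = no-compound wells and -100% = no-enzyme wells; nearly all actives have a fitted effect of over 25% in size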
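AmpC (5.3 nM in the dispensed reagent) in 20 mM phosphate pH 7.0 with 0.01% (detergent screen) or 0.0001% Triton X-100 was preincubated with compounds for 15 min at room temperature. Nitrocefin was then added from an 800 uM solution, and hydrolysis was followed at 480 nm.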
Pf growth 48h: Primary qHTS for delayed death inhibitors of the malarial parasite plastid, 48 hour incubation. AID 504832, 2011. P. falciparum luciferase growth in erythrocytes, 48 h. 5.9% of 310,000 active. Potency, µM (top dose mostly 28.7 µM), for inactives: at the highest dose activity change, negative = inhibition, usual class: inhibitors; note: % is set by controls: 0 for no effect and ±100 for the full control effect
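A one-generation exposure of luciferase-tagged malaria parasites in RPMI 1640/Albumax erythrocyte culture, 37 C and 5% CO2. Inhibition is inferred from decreased luminescence after adding detection reagent.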
Pf growth 96h: Primary qHTS for delayed death inhibitors of the malarial parasite plastid, 96 hour incubation. Potency, µM (series often up to 28.7 µM), inactives show at the highest dose activity change, negative = inhibition, actives largely listed as inhibitors. AID 504834, 2011. 6.9% of 320,000 active. P. falciparum luciferase reporter growth, 96 h; note: % is set by controls: 0 for no effect and ±100 for the full control effect
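Infected RBCs, 2% Hct / 0.05% parasitemia final; luciferase-reporter P. falciparum; cpd 96 h, 37 C, 5% CO2; luciferase detection reagent; luminescence.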
Sm TGR inh: qHTS Assay for the Inhibitors of Schistosoma Mansoni Peroxiredoxins; 3% of 360,000 active; Potency, µM (highest dose often 114 µM), for inactives: at the highest dose activity change, negative = inhibition, hits mostly inhibitors; purified TGR, DTNB reduction, TNB absorbance 405 nm; note: % is set by controls: 0 for no effect and ±100 for the full control effect; nearly all actives have a fitted effect of over 60% in size
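First, TGR (20 nM dispensed) and NADPH were mixed with compound. Second, a 15 min room-temperature incubation followed. Third, further NADPH and then DTNB were added to start the reaction. Finally, TNB absorbance was monitored kinetically.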
SARS PLpro yeast: qHTS of Yeast-based Assay for SARS-CoV PLP; S. cerevisiae expressing SARS-CoV PLpro, growth rescue; Potency, µM (series often up to 32.9 µM), inactives show top-dose activity, positive = growth rescue, usual class: activators; 0.19% of 330,000 active; AID 485353, 2010; calls by dose curve; note: 0% is about no effect; nearly all actives have a fitted effect of over 55% in size
* hit, by the source's call; ? = inconclusive; . = not tested or not shown; [ ] = another dose, or the depositor's remark. Shown are actives, neighbours in structure and some others; about 12% of the full set was active somewhere. Unless noted, calls come from the whole dose curve; as a rule, active = well fitted curve in the direction sought with a large enough effect; inconclusive = small, poorly fitted or top-dose-only effect, or another doubt; inactive = no such curve, though single readings can be large; an effect the other way counts as inactive or inconclusive. Potency is the fitted concentration of half-maximal effect.

SMILES | AmpC inh no detg | AmpC inh detg | Pf growth 48h | Pf growth 96h | Sm TGR inh | SARS PLpro yeast
Cc1c(NC(=O)c2sc3ccccc3c2Cl)cccc1-c1nc2ccccc2o1 | . | 21% | . | . | -2% | .
O=[N+]([O-])c1ccccc1S(=O)(=O)NCCSCc1ccco1 | -34% | -7% | -27% | ? | 25µM* | -2%
Cc1ccccc1CC1(CO)CCCN(Cc2ccn[nH]2)C1 (stereo not drawn) | -18% | 6% | 2% | 12µM* | 8% | 0%
Cc1cccc(-c2nc3nc(C)cc(NC(C)c4ccccc4)n3n2)c1 (stereo not drawn) | . | 22% | . | . | -9% | .
O=C(CCCN1C(=O)/C(=C/c2cccs2)SC1=S)Nc1ccc(O)c(C(=O)O)c1 | -22% | 9% | ? | 40% | 3% | 0%
COc1ccc(-c2ccc(NC(=O)c3ccco3)cc2)nn1 | -21% | -14% | ? | -47% | 50µM* | -1%
O=C(NC(NC(=S)Nc1ccccc1O)C(Cl)(Cl)Cl)c1ccco1 (stereo not drawn) | ? | -4% | ? | 15% | -13% | -46%
O=C(Cn1c(=O)nc(-c2ccccc2)c2ccccc21)NCCc1ccc(Cl)cc1 | . | 8% | . | . | 4% | .
CC(C)(/C=N/O)N(O)C=C1C=CC(=O)C=C1 | 72% | -9% | -1% | 0% | 8% | -1%
CC1CCC(C(C)C)C(OCC[N+](C)(C)C)C1 (stereo not drawn) | -1% | ? | 3.7µM* | 15% | -2% | 2%
CCOC(=O)c1[nH]c2ccc(OCC)cc2c1NC(=O)CN1CCCC(C)C1 (stereo not drawn) | 50% | 6% | ? | ? | 4% | 8%
CCn1c(C)nc([N+](=O)[O-])c1Sc1ccc(F)cc1 | -21% | -7% | ? | 10µM* | 40µM* | 3%
O=C(O)C1C(c2ccccc2)C(C(=O)OCc2ccco2)C1c1ccccc1 (stereo not drawn) | -29% | -12% | -7% | -7% | ? | 0%
COC(=O)c1ccccc1NC(=S)NC(=O)CC(C)C | -30% | ? | 19% | 42% | -23% | 12%
Cc1cccc(NC(=O)CSc2ncc(-c3ccc(Br)cc3)[nH]2)c1 | . | 12% | . | . | 4% | .
Cc1cccc(-n2c(N)c(-c3nc4ccccc4n3C)c3nc4ccccc4nc32)c1 | -35% | -6% | 10µM* | 7.4µM* | -2% | -1%
C=C(C)COc1ccc(-c2ncncc2-c2ccc(Br)cc2)c(O)c1 | -19% | 0% | 1.9µM* | 2.3µM* | 3% | -3%
CC(=O)Nc1ccc(NC(=O)c2ccco2)cc1 | -19% | ? | 90% | . | -18% | -4%
COc1ccc(C(=O)Nc2ccccc2C(=O)OCc2cc(=O)n3nc(C4CC4)sc3n2)cc1 | . | -7% | . | . | -2% | .
CC1=C(C(=O)OCCNC(=O)c2ccccc2O)C(c2ccccc2[N+](=O)[O-])C(C(=O)OCC2CCCO2)=C(C)N1 (stereo not drawn) | 16% | -10% | ? | 5.2µM* | -2% | -8%
Cc1sc2ncnc(Sc3nnc4sc5ccccc5n34)c2c1C | -22% | ? | 2.9µM* | ? | -11% | -5%
O=C(CSc1nc2c(c(=O)[nH]1)CCCC2)Nc1ccccc1C(F)(F)F | . | 1% | . | . | -2% | .
COc1ccccc1N1CCN(S(=O)(=O)c2cc(C)sc2C)CC1 | 4% | ? | . | 4.7µM* | 12% | -14%
Cc1ccsc1/C=N/NC(=O)c1sccc1C | -9% | -1% | 68% | 107% | 1% | -13%
CCOc1ccc2nc(N3CCCC(C(=O)NCCCN4CCOCC4)C3)sc2c1 (stereo not drawn) | 3.2µM* | ? | 29% | ? | 5% | -1%
SMILES | AmpC inh no detg | AmpC inh detg | Pf growth 48h | Pf growth 96h | Sm TGR inh | SARS PLpro yeast
COC(=O)c1sc2ccccc2c1N | 0% | ? | 94% | ? | -1% | -23%
Cc1ccc(Cl)cc1NC(=O)COC(=O)C12CC3CC(CC(C3)C1)C2 | -17% | ? | 3.7µM* | 7.4µM* | -28% | -31%
COc1ccc(/C=N\NC(=O)c2ccccc2)cc1COc1ccccc1 | -33% | ? | ? | 12µM* | 0% | 3%
O=C(COC(=O)c1ccc(Cl)cc1[N+](=O)[O-])NNC(=O)c1cccs1 | -21% | -10% | ? | -15% | 56µM* | 0%
COc1cc(NC(=O)C(Cc2ccccc2)NS(=O)(=O)c2cccs2)cc(OC)c1 (stereo not drawn) | . | -6% | . | . | 0% | .
Cc1cc(C(=O)Nc2ccon2)cs1 | -13% | ? | 24% | ? | -2% | 2%
C#CCOCCOCCOCCNc1nc(N2CCN(C(=O)[C@H]([C@@H](C)CC)n3cc([C@@H](N)CO)nn3)CC2)nc(N2CCN(C(=O)[C@H]([C@@H](C)CC)n3cc([C@@H](N)CC(C)C)nn3)CC2)n1 | 210% | 7% | ? | ? | 35µM* | 0%
CC1(C)CC2CC(C)(CN2S(=O)(=O)c2cccc(C(N)=O)c2)C1 (stereo not drawn) | -6% | -13% | ? | ? | 4% | 0%
Cc1cc(C)cc(NC(=O)CCCN2C(=O)C(c3ccccc3)Oc3cccnc32)c1 (stereo not drawn) | 1% | 2% | ? | 3.7µM* | 7% | -4%
CCn1cc([N+](=O)[O-])c(C(=O)N2CCCC2)n1 | -19% | -12% | 20% | . | -32% | 7%
CN(C)c1ccc(NC(=O)CSc2nc3ccccc3c(=O)n2CC2CCCO2)cc1 (stereo not drawn) | -15% | -12% | -13% | 4.1µM* | -1% | 0%
CCOc1ccccc1CNCc1cccn1-c1nnc(N2CCN(c3ccccc3)CC2)s1 | . | -12% | . | . | 5% | .
COc1ccc(S(=O)(=O)NCc2nc3nc(C)cc(C)n3n2)cc1OC | -11% | -12% | 13% | 5.2µM* | 2% | -2%
CC1=C(c2ccc(C)c(C)c2)S(=O)(=O)N(Cc2ccc(C(=O)NCc3cccc(C)c3)cc2)C1=O | . | 23% | . | . | 0% | .
O=c1oc2c(CN3CCCCCC3)c(O)ccc2cc1-c1nc2ccccc2[nH]1 | 3% | -11% | 2.3µM* | 6% | 1% | -1%

From PubChem BioAssay
